Compound activity from PubChem.
In the library only some 2.7% were active in any assay of this set; here they are far more common.
12-LOX inh: ALOX12 (human) lipoxygenase inhibition; actives 1.1% (n = 580,000); purified 12hLO, xylenol orange hydroperoxide absorbance; Potency, µM (series often up to 108 µM), for inactives: top-dose activity change, negative = inhibition, hits mostly inhibitors; P18054; AID 1671190; also: % is scaled to controls: 0 for no effect and ±100 for the full control effect
Target sequence (P18054 whole entry, looked up): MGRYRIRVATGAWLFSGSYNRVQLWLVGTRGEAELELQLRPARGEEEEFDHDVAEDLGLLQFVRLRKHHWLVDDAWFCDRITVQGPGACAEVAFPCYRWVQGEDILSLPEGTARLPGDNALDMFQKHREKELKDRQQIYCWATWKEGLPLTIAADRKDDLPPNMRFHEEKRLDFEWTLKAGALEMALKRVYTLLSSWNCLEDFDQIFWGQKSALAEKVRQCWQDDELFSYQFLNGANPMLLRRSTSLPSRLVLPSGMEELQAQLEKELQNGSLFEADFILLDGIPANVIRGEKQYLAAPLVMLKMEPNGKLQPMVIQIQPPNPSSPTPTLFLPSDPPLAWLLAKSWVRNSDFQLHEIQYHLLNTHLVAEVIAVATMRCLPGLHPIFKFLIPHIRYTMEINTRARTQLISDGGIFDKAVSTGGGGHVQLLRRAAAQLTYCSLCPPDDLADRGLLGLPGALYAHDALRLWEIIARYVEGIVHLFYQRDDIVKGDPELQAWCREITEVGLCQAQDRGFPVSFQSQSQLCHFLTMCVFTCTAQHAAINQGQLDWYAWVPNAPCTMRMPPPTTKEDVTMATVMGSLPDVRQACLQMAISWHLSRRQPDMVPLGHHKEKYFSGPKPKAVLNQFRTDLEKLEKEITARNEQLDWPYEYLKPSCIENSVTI
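Purified human 12hLO at 150 nM in 25 mM Hepes, 0.01% Triton X-100, pH 7.0, preincubated 15 min at room temperature with compound. Reaction started with 40 uM arachidonic acid, 30 min at room temperature. Hydroperoxide measured by Fe-xylenol orange, 573/405 nm absorbance ratio.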
TGFb inhibitor: blocks TGF-b signaling; HepG2 CAGA-GFP TGF-b/SMAD3 reporter, GFP fluorescence, 18 h; TGF-beta stimulated, 500 pg/mL final; Potency, µM (doses to about 46.1 µM), inactives show at the top dose activity, negative = inhibition, most hits filed as inhibitors; actives 1.2% (n = 410,000); also: % is scaled to controls: 0 for no effect and ±100 for the full control effect; nearly all actives have a fitted effect of over 65% in size
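First, reporter cells (HEPG2 CAGA-GFP) rested 2 h at 37 degrees C. Next, compounds were pinned in and TGF-beta added to 500 pg/mL final. After 18 h, GFP was imaged per cell and summed per well.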
ATXN viability: reduces viability in counter-screen for ATXN expression inhibitors | S2 cells (HEK-293 line with an ATXN2-luciferase reporter) viability, CellTiter-Fluor protease fluorescence, 24 h | Potency, µM (doses to about 56.7 µM), usual class: cytotoxic | actives 0.49% (n = 400,000) | AID 651635; also: nearly all actives have a fitted effect of over 40% in size
ATXN2 expr inh: ATXN2 expression inhibition. actives 0.72% (n = 360,000). HEK-293 ATXN2-luciferase reporter, luminescence, 24 h. Potency, µM (top dose mostly 57 µM), without a hit: at the highest dose activity change, negative = inhibition, hits mostly inhibitors. AID 1745845; also: % is scaled to controls: 0 for no effect and ±100 for the full control effect; nearly all actives have a fitted effect of over 55% in size
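ATXN2-luciferase reporter cells (luciferase flanked by upstream and downstream ATXN2 gene portions) were treated 24 h at 37 °C with compounds at up to 57 uM. SteadyGlo luminescence gave expression; GF-AFC fluorescence gave viability.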
HepG2 tox: counter-screen for TGF-b inhibitors: cytotoxicity in HepG2 cells. actives 0.76% (n = 410,000). Potency, µM (doses to about 46.1 µM), for inactives: at the highest dose activity change, negative = cytotoxicity, actives largely listed as cytotoxic. HepG2 CAGA-GFP viability, ATP luminescence, 18 h
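CellTiter-Glo luminescence gave cytotoxicity after 18 hours at 37 degrees C. The cells were HepG2 CAGA-GFP in 1% FBS DMEM, stimulated with 500 pg/mL TGF-beta after compound addition. %Activity was normalised to no-cell wells (complete cell-killing) and DMSO (no toxicity), and curves were fitted and classified.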
Starred values were filed as active, the others as inactive; i = inactive; ? = inconclusive; nt = not tested or not shown; ! = a repeat was not active. Calls follow the shape of the dose curve; as a rule, active = well fitted curve in the direction sought with a large enough effect; inconclusive = small, poorly fitted or top-dose-only effect, or another doubt; inactive = no such curve, though single readings can be large; an effect the other way counts as inactive or inconclusive. Potency is read from the fitted curve at half-maximal effect.

SMILES	12-LOX inh	TGFb inhibitor	ATXN viability	ATXN2 expr inh	HepG2 tox
C[C@@H]1CN([C@H](C)CO)S(=O)(=O)c2ccc(Br)cc2O[C@@H]1CN(C)Cc1ccc(C(=O)O)cc1	-5.0%	-0.1%	i	5.1%	1.5%
COc1cc(/C=C/C(=O)N2CCN(C(=O)/C=C/c3cc(OC)c(OC)c(OC)c3)CC2)cc(OC)c1OC	nt	2.1%	i	41.5%	6.2%
COc1ccc(NS(=O)(=O)c2ccc(-c3n[nH]c(=S)n3Cc3ccccc3)cc2)cc1	?	-2.3%	i	-7.8%	-11.8%
CC(C)Nc1nc(C(=O)Nc2ccc(Cn3cncn3)cc2)cs1	4.3%	nt	nt	nt	nt
CCCCc1c(-c2ccccc2OC)ncn1Cc1ccc(F)cc1F	2.2%	nt	nt	nt	nt
Cc1ccccc1Nc1cc2ccccc2c(=O)[nH]1	nt	4.47µM*	?	-4.7%	11.2µM*
COc1cccc(/C=N/NC(N)=S)c1OCc1cccc(Cl)c1	35.5µM*	?	i	nt	3.3%
CC1(C)CC2(C)OC(=N)C1(C#N)C2(C#N)C#N (stereo not given)	2.7%	15.8µM*	?	?	15.6%
O=C(Nc1cc(S(=O)(=O)N2CCCCC2)ccc1N1CCOCC1)c1ccc(F)cc1	-10.0%	0.0%	i	3.9%	-20.1%
COc1ccc(C2=C(Nc3ccc(Br)c(C)c3)c3ccccc3C2=O)cc1	-22.1%	14.1µM*	?	-16.0%	-37.7%
O=C(c1cc(C2CC2)nc2ccc(Br)cc12)N1N=C(C(F)F)CC1(O)C(F)F (stereo not given)	0.0%	7.94µM*	?	?	-94.0%
N#C/C(=C/c1ccc(C#N)cc1)c1nc2ccccc2[nH]1	-1.1%	nt	nt	nt	nt
COc1ccc(NS(=O)(=O)c2cc(C(=O)N3CCc4sccc4C3)ccc2Cl)cc1	48.4%	nt	nt	nt	nt
COc1ccccc1-c1nc(SCc2ccccn2)n[nH]1	-19.6%	-0.4%	i	58.0%	12.6µM*
O=C(c1ccccc1)N(Cc1cccc2[nH]ccc12)C1CC1	-12.3%	nt	nt	nt	nt
O=C(OCn1ncc(Cl)c(Cl)c1=O)c1cccc(C(F)(F)F)c1	nt	?	nt	?	7.08µM*
Cn1cnc2c(oc3nc(C4CCCCC4)c4c(c32)CCC4)c1=O	-8.7%	nt	nt	nt	nt
COc1ccc2c(c1OC)C(=O)OC2CC(=O)c1ccccc1 (stereo not given)	5.3%	nt	nt	nt	nt
O=C(OCCF)N1CCN(/[N+]([O-])=N/Oc2ccc([N+](=O)[O-])cc2[N+](=O)[O-])CC1	nt	8.91µM*	nt	nt	20µM*
CCN(CC)c1ccc(NS(=O)(=O)c2ccc(-c3cnc(C4CC4)o3)cc2)c(C)c1	-23.4%	?	?	?	-22.4%
CCc1cc[n+](C2=C([O-])c3ccccc3C(=O)/C2=N\S(=O)(=O)c2cccs2)cc1	?	2.82µM*	?	?	3.55µM*
COc1cc(/C=C(\C#N)C(N)=O)ccc1OS(=O)(=O)c1ccc(C)cc1	?	8.5%	i	-2.1%	-18.9%
Cc1ccc2occ(CC(=O)N(Cc3ccc(Cl)cc3)Cc3ccco3)c2c1	-10.8%	15.8µM*	i	-22.6%	-21.4%
CC12CC3CC(C)(C1)CC(C(=O)NC(=S)N1CCCCC1)(C3)C2	25.1µM*	5.6%	i	6.2%	-24.8%
O=c1[nH]c(Nc2ccccc2Cl)cc2ccccc12	?	-22.3%	i	3.8%	-4.6%
SMILES	12-LOX inh	TGFb inhibitor	ATXN viability	ATXN2 expr inh	HepG2 tox
O=C(Nc1ccc(F)c(F)c1)c1ccc(-c2ccccc2)cc1	0.7%	nt	nt	nt	nt
COc1cc2c(cc1OC)C(C)N(C(=O)c1cc3c(s1)-c1ccccc1OC3)CC2 (stereo not given)	465.1%	11.2µM*	?	25.1µM*	-29.1%
Cc1cccc(CN2CCCN(S(C)(=O)=O)C(c3ccccc3)CC(=O)NCC2)c1 (stereo not given)	10.5%	nt	nt	nt	nt
Cc1cc(/C(=N\O)C(C)(C)NO)ccc1Cl	-48.4%	nt	nt	nt	nt
CC(=O)Oc1c(-c2ccc(Br)o2)oc2ccccc2c1=O	35.5µM*	?	nt	?	-30.0%
O=C1C=CC(=O)N1c1cccc(-c2ccccc2)c1	?	11.2µM*	?	7.5%	-13.7%
Oc1ccc(/C=N/N=C(c2ccccc2)c2ccccc2)c(O)c1O	39.8µM*	2.9%	?	?	-14.9%
COc1ccc(-c2nnn(CC(=O)N3CCN(c4ccccc4OC)CC3)n2)cc1OC	1.0%	-1.8%	i	-0.2%	6.5%
COc1ccc(NC(=O)NCCCN2CCN(c3ccccc3F)CC2)cc1	3.0%	0.0%	i	-11.1%	-5.7%
CC(C)C[C@H]1CN=C(N(C)C)N1CCc1cccc(F)c1	1.4%	-10.6%	i	-19.6%	-20.2%
Cc1ccc(C)c(S(=O)(=O)c2nnn3c2nc(NCc2ccc(F)cc2)c2sccc23)c1	-6.9%	nt	nt	nt	nt
Cc1nc(C)c(-c2csc(Nc3ccc(C(=O)O)c(O)c3)n2)s1	-13.1%	-8.8%	i	nt	-14.0%
Cc1cc(C)c2c(c1)NC(C(=O)O)C1CC=CC21 (stereo not given)	7.94µM*	31.7%	i	-15.2%	-12.5%
CC(=O)Oc1ccc(N(C(C)=O)S(=O)(=O)c2ccc(Cl)cc2)c2ccccc12	-2.4%	-29.9%	i	?	-16.6%
N#Cc1ccc(CCC(=O)O)cc1	28.2µM*	nt	nt	nt	nt
Cc1ccccc1Cc1c(C)nc(N2CCN(Cc3ccccc3)CC2)[nH]c1=O	-23.7%	nt	nt	nt	nt
COc1ccc(NC(=O)C(Cl)=C(Cl)Cl)cn1	-9.1%	0.5%	i	-17.3%	4.0%
Brc1ccc2[nH]c3c(c2c1)CCCC3=NCc1ccccc1	-2.9%	nt	nt	nt	nt
C=CCNc1nc(NCc2cccc(OC)c2)c2sc(-c3ccccc3)cc2n1	?	?	?	?	11.2µM*
N/C(=N/O)c1cccc(CN2CCOCC2)c1	-9.0%	nt	nt	nt	nt
Cc1ccc(-c2csc(Nc3ccc(O)c(C(=O)O)c3)n2)cc1	35.5µM*	nt	nt	nt	nt
Cc1nc(-c2ccc(C#N)cc2)cs1	31.6µM*!	-15.4%	i	-18.7%	-19.3%
COCCNc1nc(NCc2cccc(OC)c2OC)c2sccc2n1	6.7%	-7.9%	i	?	-21.6%
Cc1cc(-c2ccccc2)cc(C)n1	-0.1%	-1.3%	i	4.8%	-3.3%
O=C(NC(c1ccc(Cl)cc1)c1c(O)ccc2ccccc12)c1ccccc1 (stereo not given)	-29.3%	11.2µM*	i	12.6%	17.8µM*
COc1ccc(NC(=O)CCc2c[nH]c3ccccc23)cc1	-9.1%	nt	nt	nt	nt
Cc1ccc(-n2c(CNc3ccc(C)c(Cl)c3)n[nH]c2=S)cc1	44.7µM*	?	?	nt	-37.6%
O=C(Nc1cccc2ncccc12)c1ccc([N+](=O)[O-])o1	17.8%	12.6µM*	i	21.1%	12.6µM*
